Common to all, as to assay: protein domain microarray probed with biotinylated miRNA; Domain array: 20 mM Tris-HCl pH 7.4, 200 mM KCl, 0.2 mM EDTA, 0.05% NP40, 2 ug/ul heparin, overnight 4 C. ORF array: PBS pH 7.0 with RNase inhibitor, 100 ng RNA; high values mean tight binding
Conditions in all cases: ssRNA

In experiment [1] the target is CELF2(1-2) (Homo sapiens, UniProt O95319).
The target in experiment [2] is T1, Acinus(1) (Homo sapiens, UniProt Q9UKV3).
T1 sequence: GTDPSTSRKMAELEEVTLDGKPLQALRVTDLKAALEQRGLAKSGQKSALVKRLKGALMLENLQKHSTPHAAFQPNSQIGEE

Experiment [3] has as its target CELF4(1-2) (Homo sapiens, UniProt Q9BZC1).
Experiment [4] addresses T2, BOLL (Homo sapiens, UniProt Q8N9W6).
T2 sequence: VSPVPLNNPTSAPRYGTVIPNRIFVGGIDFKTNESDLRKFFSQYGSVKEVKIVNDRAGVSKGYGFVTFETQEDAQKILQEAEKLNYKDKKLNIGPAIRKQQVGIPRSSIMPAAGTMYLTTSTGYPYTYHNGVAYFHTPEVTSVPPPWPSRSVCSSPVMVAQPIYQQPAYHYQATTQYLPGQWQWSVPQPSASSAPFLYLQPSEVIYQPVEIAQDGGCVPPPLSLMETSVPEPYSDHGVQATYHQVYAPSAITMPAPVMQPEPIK

Experiment [5] addresses CELF1(1-2) (Homo sapiens, UniProt Q92879).
The target of experiment [6] is CELF4(3) (Homo sapiens, UniProt Q9BZC1).
CELF4(3), sequence (Q9BZC1 380-486): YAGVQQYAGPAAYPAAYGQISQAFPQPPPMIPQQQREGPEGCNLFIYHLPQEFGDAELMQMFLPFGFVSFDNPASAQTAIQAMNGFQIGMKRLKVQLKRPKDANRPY
Experiment [7] addresses CELF2(3) (Homo sapiens, UniProt O95319).
Experiment [8] concerns the target CELF1(3) (Homo sapiens, UniProt Q92879).
The target in experiment [9] is T3, A2BP1 (Homo sapiens, UniProt Q9NWB1).
T3 sequence: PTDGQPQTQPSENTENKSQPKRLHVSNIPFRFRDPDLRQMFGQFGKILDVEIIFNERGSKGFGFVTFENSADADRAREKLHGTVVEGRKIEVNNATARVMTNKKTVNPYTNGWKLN

Experiment [10] addresses T4, G3BP-2 (Homo sapiens, UniProt Q9UN86).
T4 sequence: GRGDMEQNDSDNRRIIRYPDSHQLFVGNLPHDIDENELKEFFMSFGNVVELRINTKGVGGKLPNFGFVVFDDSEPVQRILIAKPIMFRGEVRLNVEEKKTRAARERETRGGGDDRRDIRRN

The target in experiment [11] is hnRNP-A2/B1 (Homo sapiens, UniProt P22626).
hnRNP-A2/B1, sequence (P22626 1-210): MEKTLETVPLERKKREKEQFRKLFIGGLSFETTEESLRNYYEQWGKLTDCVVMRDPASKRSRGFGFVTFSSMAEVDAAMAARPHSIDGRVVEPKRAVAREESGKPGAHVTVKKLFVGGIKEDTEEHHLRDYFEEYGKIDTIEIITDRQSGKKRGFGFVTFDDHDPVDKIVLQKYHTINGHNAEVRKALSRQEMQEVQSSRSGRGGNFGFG
Experiment [12] deals with T5, DAZAP1 (Homo sapiens, UniProt Q96EP5).
T5 sequence: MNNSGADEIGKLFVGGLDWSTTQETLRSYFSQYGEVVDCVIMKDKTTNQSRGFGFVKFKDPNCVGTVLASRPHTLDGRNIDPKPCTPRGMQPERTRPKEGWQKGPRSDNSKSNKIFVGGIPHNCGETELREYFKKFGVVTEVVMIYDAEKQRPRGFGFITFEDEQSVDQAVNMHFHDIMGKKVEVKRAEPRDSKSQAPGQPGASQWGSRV

The target in experiment [13] is ELAVL2 (Homo sapiens, UniProt Q12926).
ELAVL2, sequence (Q12926 20-359): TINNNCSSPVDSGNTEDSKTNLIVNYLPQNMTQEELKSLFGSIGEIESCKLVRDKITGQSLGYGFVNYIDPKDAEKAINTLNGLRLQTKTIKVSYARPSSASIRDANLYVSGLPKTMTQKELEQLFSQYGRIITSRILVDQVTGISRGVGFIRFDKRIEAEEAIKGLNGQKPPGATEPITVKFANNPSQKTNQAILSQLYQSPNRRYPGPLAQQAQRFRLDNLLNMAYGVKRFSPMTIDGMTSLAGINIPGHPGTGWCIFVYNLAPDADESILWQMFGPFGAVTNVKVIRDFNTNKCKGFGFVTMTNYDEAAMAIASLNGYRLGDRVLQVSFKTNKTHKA
Experiment [14] concerns the target T6, CPEB2 (Homo sapiens, UniProt Q7Z5Q1).
T6 sequence: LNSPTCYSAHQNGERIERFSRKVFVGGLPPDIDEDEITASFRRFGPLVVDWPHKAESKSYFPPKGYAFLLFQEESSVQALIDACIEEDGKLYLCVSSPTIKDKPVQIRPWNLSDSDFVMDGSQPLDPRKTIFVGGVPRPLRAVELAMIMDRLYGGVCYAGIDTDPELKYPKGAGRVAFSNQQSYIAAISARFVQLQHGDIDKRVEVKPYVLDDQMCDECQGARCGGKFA

Experiment [15] addresses hnRNP-C1/C2 (Homo sapiens, UniProt P07910).
Experiment [16] has as its target CELF6(3) (Homo sapiens, UniProt Q96J87).
The target in experiment [17] is T7, Matrin-3 (Homo sapiens, UniProt P43243).
T7 sequence: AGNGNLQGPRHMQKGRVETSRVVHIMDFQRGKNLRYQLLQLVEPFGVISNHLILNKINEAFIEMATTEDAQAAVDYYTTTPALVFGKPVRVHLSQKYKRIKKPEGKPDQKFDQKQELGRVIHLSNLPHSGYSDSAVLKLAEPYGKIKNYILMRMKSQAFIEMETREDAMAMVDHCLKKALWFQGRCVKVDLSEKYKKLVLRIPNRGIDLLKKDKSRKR

The target in experiment [18] is PABP3 (Homo sapiens, UniProt Q9H361).
PABP3, sequence (Q9H361 1-390): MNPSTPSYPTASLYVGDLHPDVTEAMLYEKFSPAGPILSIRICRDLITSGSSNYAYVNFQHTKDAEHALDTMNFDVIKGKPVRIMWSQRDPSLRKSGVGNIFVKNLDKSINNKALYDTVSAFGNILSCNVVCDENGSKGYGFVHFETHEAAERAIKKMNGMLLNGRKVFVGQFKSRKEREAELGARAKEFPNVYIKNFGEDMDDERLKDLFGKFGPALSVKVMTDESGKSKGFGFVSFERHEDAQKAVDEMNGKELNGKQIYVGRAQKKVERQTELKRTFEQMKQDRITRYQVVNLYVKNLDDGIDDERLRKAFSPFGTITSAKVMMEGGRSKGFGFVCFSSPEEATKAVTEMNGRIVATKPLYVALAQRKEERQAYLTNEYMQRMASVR
Experiment [19] has as its target ZCRB1 (Homo sapiens, UniProt Q8TBF4).
Experiment [20] concerns the target T8, HNRPLL (Homo sapiens, UniProt Q8WVV9).
T8 sequence: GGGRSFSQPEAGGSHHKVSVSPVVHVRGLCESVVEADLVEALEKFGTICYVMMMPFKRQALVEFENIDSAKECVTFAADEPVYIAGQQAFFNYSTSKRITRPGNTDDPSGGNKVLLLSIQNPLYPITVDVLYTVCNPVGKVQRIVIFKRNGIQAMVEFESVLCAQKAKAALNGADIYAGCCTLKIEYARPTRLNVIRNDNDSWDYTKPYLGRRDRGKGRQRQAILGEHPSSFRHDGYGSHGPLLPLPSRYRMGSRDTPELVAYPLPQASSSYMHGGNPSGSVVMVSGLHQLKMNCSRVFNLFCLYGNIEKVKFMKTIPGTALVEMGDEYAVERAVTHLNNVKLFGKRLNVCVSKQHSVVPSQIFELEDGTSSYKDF

CELF6(3), sequence (Q96J87 372-481): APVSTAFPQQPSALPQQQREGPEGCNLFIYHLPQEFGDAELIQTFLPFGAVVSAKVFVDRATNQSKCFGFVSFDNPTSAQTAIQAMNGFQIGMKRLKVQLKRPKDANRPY
CELF1(3), sequence (Q92879 370-486): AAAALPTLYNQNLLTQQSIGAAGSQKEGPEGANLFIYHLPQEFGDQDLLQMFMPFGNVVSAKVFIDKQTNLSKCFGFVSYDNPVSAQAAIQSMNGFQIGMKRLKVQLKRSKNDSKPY
CELF2(3), sequence (O95319 396-508): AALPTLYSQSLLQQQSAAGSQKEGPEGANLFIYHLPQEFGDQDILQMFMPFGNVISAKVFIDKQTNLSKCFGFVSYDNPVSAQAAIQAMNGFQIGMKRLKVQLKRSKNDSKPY
CELF1(1-2), sequence (Q92879 1-210): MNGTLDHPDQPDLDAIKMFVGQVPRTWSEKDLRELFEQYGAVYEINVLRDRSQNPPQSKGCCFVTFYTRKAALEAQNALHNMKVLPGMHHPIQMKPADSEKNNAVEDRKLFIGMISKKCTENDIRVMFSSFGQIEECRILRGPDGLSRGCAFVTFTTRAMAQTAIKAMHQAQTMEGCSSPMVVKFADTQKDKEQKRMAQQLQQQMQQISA
ZCRB1, sequence (Q8TBF4 1-110): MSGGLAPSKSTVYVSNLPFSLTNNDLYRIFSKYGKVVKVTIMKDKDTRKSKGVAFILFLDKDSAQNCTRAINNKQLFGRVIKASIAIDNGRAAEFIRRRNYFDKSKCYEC
hnRNP-C1/C2, sequence (P07910 1-110): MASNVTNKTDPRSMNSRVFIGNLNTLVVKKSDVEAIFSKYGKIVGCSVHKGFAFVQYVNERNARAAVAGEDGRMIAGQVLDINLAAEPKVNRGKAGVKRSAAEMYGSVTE
CELF4(1-2), sequence (Q9BZC1 31-250): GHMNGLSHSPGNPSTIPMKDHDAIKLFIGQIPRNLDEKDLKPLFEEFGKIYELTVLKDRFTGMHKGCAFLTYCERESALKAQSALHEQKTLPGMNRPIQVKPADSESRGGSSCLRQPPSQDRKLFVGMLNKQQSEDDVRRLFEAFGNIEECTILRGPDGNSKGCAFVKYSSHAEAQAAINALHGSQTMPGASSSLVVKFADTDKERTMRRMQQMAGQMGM
CELF2(1-2), sequence (O95319 19-241): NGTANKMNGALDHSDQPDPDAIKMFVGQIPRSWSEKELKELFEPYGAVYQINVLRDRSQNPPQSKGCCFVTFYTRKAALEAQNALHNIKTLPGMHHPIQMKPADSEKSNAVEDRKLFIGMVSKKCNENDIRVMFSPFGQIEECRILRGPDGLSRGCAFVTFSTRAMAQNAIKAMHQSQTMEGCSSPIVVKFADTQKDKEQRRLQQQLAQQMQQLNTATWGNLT

Take UGAGGUAGUAGGUUGUGUGGUU: the binding signal in experiment [1] came to 156 ± 18.9 fluorescence intensity; in [2] it was 330 ± 24.8 fluorescence intensity; in experiment [3] it was 241 ± 6.35 fluorescence intensity; in experiment [4], 986 ± 65.6 fluorescence intensity; in experiment [5], 32.2 ± 23.1 fluorescence intensity; in experiment [6], 33.3 ± 4.99 fluorescence intensity. Moreover, the binding signal turned out to be 2850 ± 134 fluorescence intensity in experiment [7]; 2820 ± 118 fluorescence intensity in [8]; 3130 ± 57 fluorescence intensity in experiment [9]; 967 ± 16.3 fluorescence intensity in [10]; 2240 ± 7.74 fluorescence intensity in experiment [11]; 2560 ± 130 fluorescence intensity in experiment [12]. The binding signal was 1370 ± 72.6 fluorescence intensity in experiment [13]; 108 ± 11.6 fluorescence intensity in experiment [14]; 742.6 ± 1.1 fluorescence intensity in experiment [15]; 653 ± 52 fluorescence intensity in experiment [16]; 496.54 ± 0.269 fluorescence intensity in [17]; 334 ± 26 fluorescence intensity in [18]. Further, the binding signal was determined as 1440 ± 63.3 fluorescence intensity in [19] and 120 ± 20.3 fluorescence intensity in [20].

Turning to AGAGGUAGUAGGUUGCAUAGUU, the binding signal was 63.2 ± 10.6 fluorescence intensity in [1]; 144 ± 9.49 fluorescence intensity in experiment [2]; 73.4 ± 2.28 fluorescence intensity in experiment [3]; 995 ± 54.2 fluorescence intensity in [4]; 20.1 ± 13.8 fluorescence intensity in experiment [5]; 28.9 ± 2.98 fluorescence intensity in experiment [6]. The binding signal was 2420 ± 70.3 fluorescence intensity in experiment [7]; 2720 ± 64 fluorescence intensity in experiment [8]; 4220 ± 134 fluorescence intensity in experiment [9]; 942 ± 20.8 fluorescence intensity in [10]; 3610 ± 47.7 fluorescence intensity in experiment [11]; 3900 ± 300 fluorescence intensity in [12]. The binding signal in [13] stood at 1660 ± 45 fluorescence intensity; in experiment [14], 65.7 ± 16.8 fluorescence intensity; in experiment [15] it was 406 ± 24 fluorescence intensity; in [16] it was 608 ± 73.6 fluorescence intensity; in experiment [17], 201 ± 2.89 fluorescence intensity; in experiment [18], 119 ± 10.5 fluorescence intensity. Besides, the figures for the binding signal in [19] and in [20] were 1460 ± 22.6 fluorescence intensity and 123 ± 7.11 fluorescence intensity, respectively.

Regarding UAGCUUAUCAGACUGAUGUUGA, the binding signal in experiment [1] amounted to 21.3 ± 6.6 fluorescence intensity; in experiment [3] it was 20.5 ± 0.276 fluorescence intensity; in [4], 567 ± 57.8 fluorescence intensity; in experiment [5], 45.6 ± 13.3 fluorescence intensity; in experiment [7] it was 1040 ± 177 fluorescence intensity; in [8] it was 1160 ± 14.2 fluorescence intensity. The binding signal in [9] worked out at 2210 ± 93.6 fluorescence intensity; in experiment [10], 330 ± 22.3 fluorescence intensity; in [11], 255 ± 27.4 fluorescence intensity; in experiment [12], 717 ± 152 fluorescence intensity; in experiment [13], 653 ± 28.8 fluorescence intensity; in experiment [14], 118 ± 118 fluorescence intensity. Further, the binding signal in experiment [15] came out at 162 ± 10.4 fluorescence intensity; in experiment [16], 42.1 ± 8.05 fluorescence intensity; in [17], 38.7 ± 15.4 fluorescence intensity; in experiment [19], 189 ± 14.5 fluorescence intensity.

Consider UGAGGUAGUAGGUUGUAUGGUU, for which the binding signal in [1] was determined as 79.94 ± 0.219 fluorescence intensity; in experiment [2] it was 162 ± 13.3 fluorescence intensity; in experiment [3] it was 96 ± 8.15 fluorescence intensity; in experiment [4], 423 ± 34.1 fluorescence intensity; in experiment [5], 24.5 ± 18.4 fluorescence intensity; in [6], 24.3 ± 1.9 fluorescence intensity. The binding signal in experiment [7] turned out to be 2750 ± 76 fluorescence intensity; in experiment [8], 2750 ± 97.5 fluorescence intensity; in [9], 2938 ± 25.1 fluorescence intensity; in [10], 697 ± 11.7 fluorescence intensity; in experiment [11], 2642 ± 18.6 fluorescence intensity; in experiment [12] it was 2980 ± 146 fluorescence intensity. Moreover, the binding signal in [13] was determined as 1210 ± 62.5 fluorescence intensity; in experiment [14], 66.6 ± 14.3 fluorescence intensity; in experiment [15], 636.15 ± 0.594 fluorescence intensity; in [16], 628 ± 29.6 fluorescence intensity; in experiment [17] it was 251.8 ± 1.32 fluorescence intensity; in experiment [18] it was 211 ± 6.4 fluorescence intensity. Also, the binding signal amounted to 1150 ± 9.06 fluorescence intensity in [19] and 97.4 ± 6.78 fluorescence intensity in experiment [20].

Consider UGAGGUAGUAGGUUGUAUAGUU, for which the binding signal stood at 29.8 ± 2.19 fluorescence intensity in experiment [1]; 37 ± 6.58 fluorescence intensity in [2]; 30.5 ± 1.88 fluorescence intensity in [3]; 175 ± 17.3 fluorescence intensity in experiment [4]; 2178 ± 19.2 fluorescence intensity in experiment [7]; 2270 ± 106 fluorescence intensity in experiment [8]. The binding signal in experiment [9] was determined as 1110 ± 13.1 fluorescence intensity; in experiment [10], 117 ± 15.5 fluorescence intensity; in [11], 1499 ± 4.81 fluorescence intensity; in experiment [12], 1600 ± 139 fluorescence intensity; in [13] it was 608.35 ± 0.587 fluorescence intensity; in experiment [14], 42.8 ± 2.43 fluorescence intensity. The binding signal was 244.2 ± 0.382 fluorescence intensity in experiment [15]; 282 ± 110 fluorescence intensity in experiment [16]; 69.3 ± 9.98 fluorescence intensity in experiment [17]; 31.2 ± 7.62 fluorescence intensity in experiment [18]; 602 ± 7.03 fluorescence intensity in experiment [19].

With CAGUGCAAUGAUGAAAGGGCAU, the binding signal in [1] was determined as 48.3 ± 1.66 fluorescence intensity; in experiment [2], 130 ± 7.88 fluorescence intensity; in experiment [3] it was 68.5 ± 5.81 fluorescence intensity; in experiment [4], 433.1 ± 0.594 fluorescence intensity; in experiment [5], 29.4 ± 2.27 fluorescence intensity; in experiment [6], 22.5 ± 0.509 fluorescence intensity. Also, the binding signal in experiment [7] was 1010 ± 110 fluorescence intensity; in experiment [8] it was 1043.4 ± 0.00707 fluorescence intensity; in experiment [9] it was 3922 ± 30.6 fluorescence intensity; in [10], 1910 ± 49.7 fluorescence intensity; in [11] it was 2236 ± 9.55 fluorescence intensity; in [12] it was 1540 ± 260 fluorescence intensity. The binding signal in experiment [13] was determined as 965 ± 66.1 fluorescence intensity; in experiment [14], 35.7 ± 11 fluorescence intensity; in [15], 146 ± 4.99 fluorescence intensity; in experiment [16], 151 ± 17.8 fluorescence intensity; in [17] it was 116 ± 6.43 fluorescence intensity; in [18], 60.5 ± 8.1 fluorescence intensity. Also, the binding signal in experiment [19] worked out at 824 ± 79.4 fluorescence intensity; in experiment [20], 68.7 ± 5.11 fluorescence intensity.

Source of the values: publication PMC11574364.
